Screening results: PubChem BioAssay, National Center for Advancing Translational Sciences (NCATS)
Most compounds without a hit are left out; they make up all but 6.9% or so of the library.
IL-1B inflam inh = inflammasome signaling inhibition, IL-1 beta readout; 360,000 tested, 4.7% active; AID 743279; activity change, % at 57.5 µM; THP-1 LPS/ATP IL-1B secretion, AlphaLISA, 16 h; active compounds read low; in the data active = activity change below about -50%; inconclusive = mostly about -30% to -49%
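Secreted IL-1B measured by AlphaLISA bead assay after 16 h compound exposure of THP-1 cells; compounds (final up to 57.5 uM) added 1 h before LPS (250 ng/mL) and ATP (1.25 mM) stimulation; lower signal means less secretion.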
Vif-APOBEC3F blk = Vif-A3F binding inhibition. HeLa A3F-eYFP + Vif (tagged APOBEC3F with the HIV-1 protein that degrades it), YFP fluorescence increase. Potency, µM (top dose mostly 46.1 µM). 390,000 tested, 0.2% active. AID 602313; also: nearly all actives have a fitted effect of over 65% in size
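HeLa cells stably expressing A3F-eYFP plus Vif, plated and incubated overnight at 37 deg C, then exposed to compounds overnight at 37 deg C. Blocked degradation read as raised yellow fluorescence (Ex 488/Em 500-530).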
Vif-APOBEC3G blk = Vif-A3G binding inhibition; Q9HC16; HeLa A3G-eYFP + Vif (tagged APOBEC3G with the HIV-1 protein that degrades it), YFP fluorescence, overnight; Potency, µM (titrated, usually from 46.1 µM), actives largely listed as inhibitors; 410,000 tested, 0.076% active; AID 602310; also: nearly all actives have a fitted effect of over 60% in size
Target sequence (Q9HC16 whole entry, looked up): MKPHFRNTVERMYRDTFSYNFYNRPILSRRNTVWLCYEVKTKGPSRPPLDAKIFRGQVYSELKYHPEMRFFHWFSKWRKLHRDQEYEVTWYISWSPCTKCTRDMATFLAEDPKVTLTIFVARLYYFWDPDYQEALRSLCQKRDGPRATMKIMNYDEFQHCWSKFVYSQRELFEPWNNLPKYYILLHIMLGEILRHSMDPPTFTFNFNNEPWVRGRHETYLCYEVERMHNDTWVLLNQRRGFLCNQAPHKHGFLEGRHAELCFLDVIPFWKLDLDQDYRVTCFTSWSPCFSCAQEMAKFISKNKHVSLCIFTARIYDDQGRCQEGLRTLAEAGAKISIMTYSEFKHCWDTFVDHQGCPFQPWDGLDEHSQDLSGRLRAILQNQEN
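Read-out is eYFP fluorescence (Ex 488/Em 500-530) from Vif-expressing HeLa A3G-eYFP cells; more signal means A3G escaped Vif-mediated degradation. Cells plated overnight, compound pinned in, incubated overnight at 37 deg C.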
MCF10A rereplic = induces DNA re-replication in MCF 10a normal breast cells; MCF 10A DNA re-replication, Hoechst nuclear intensity, 48 h; Potency, µM (series often up to 46.1 µM), hits mostly activators; 350,000 tested, 2.9% active; AID 624296; also: nearly all actives have a fitted effect of over 50% in size
SW480 rerep = inducers of DNA re-replication in SW480 colon cancer cells. Potency, µM (doses to about 46.1 µM), usual class: activators. 340,000 tested, 1.8% active. AID 624297. SW480 DNA re-replication, Hoechst DNA content imaging, 48 h; also: nearly all actives have a fitted effect of over 55% in size
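Hoechst fluorescence of nuclei (405 nm excitation, 500-530 nm emission) measured by plate-scanning imager after 48 hr compound exposure at 37 C; re-replication scored as increased number of nuclei with elevated intensity.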
Giardia killer = kills Giardia lamblia; Giardia lamblia trophozoite viability; activity change, % at 7.66 µM, hits read low; 340,000 tested, 0.15% active; AID 540267; in the data active = activity change below about -80%; inconclusive = between about -30% and that limit;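 also: parasites exposed to compound for two days anaerobically before the ATP read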
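Compounds were tested on trophozoites seeded at 100 cells/well and held 48 hrs at 37 deg C anaerobically. An ATP-based luminescent kit measured the remaining live cells.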
Large screens that a line does not name were inactive. Unless noted, calls follow the shape of the dose curve; as a rule, active = well fitted curve in the direction sought with a large enough effect; inconclusive = small, poorly fitted or top-dose-only effect, or another doubt; inactive = no such curve, though single readings can be large; an effect the other way counts as inactive or inconclusive.

COc1cc(C2C3=C(COC3=O)Oc3cc4c(cc32)OCO4)cc(OC)c1OC (centres undefined)	MCF10A rereplic 0.23µM, SW480 rerep 0.13µM
O=C(CSc1ccccc1)NCc1ccc2c(c1)CCN2C(=O)c1ccc(F)cc1	none (no result: IL-1B inflam inh, MCF10A rereplic, SW480 rerep, Giardia killer)
COc1ccc(-c2ncc(CN3CCC(CO)(Cc4cccc(OC)c4)CC3)cn2)cc1	MCF10A rereplic inconclusive
CCCCCCN[C@H]1CCC2C3CC=C4C[C@@H](O)CC[C@]4(C)C3CC[C@@]21C (some centres undefined)	MCF10A rereplic inconclusive, SW480 rerep 8.2µM
Cc1ccc(/C=N/Nc2nc3ccccc3[nH]2)s1	IL-1B inflam inh -108, MCF10A rereplic inconclusive, SW480 rerep inconclusive
CCOc1ccc(N(C(=O)c2snc(C(N)=O)c2N)C(CC)C(=O)NC2CCCC2)cc1 (centres undefined)	SW480 rerep 23µM
COC(=O)[C@@]1(Cc2ccc(OC)cc2)[C@@H]2C(=CC(=O)[C@H]2CC(=O)C(=O)N2CCCC2)CN1C(=O)c1ccccc1	IL-1B inflam inh -76, Vif-APOBEC3G blk inconclusive, MCF10A rereplic 23µM, SW480 rerep inconclusive
CC1(C)C2CCC(CN=C(N)CSS(=O)(=O)O)C1C2 (centres undefined)	IL-1B inflam inh -58 (no result: MCF10A rereplic, SW480 rerep, Giardia killer)
COc1cc2c(cc1OC)C1(CCCC1)CNC2C (centres undefined)	MCF10A rereplic inconclusive
COc1cc2c(cc1OC)C(C)N(C(=O)c1c(C)noc1C)CC2 (centres undefined)	Vif-APOBEC3G blk inconclusive, MCF10A rereplic 9.2µM, SW480 rerep inconclusive
CCc1nc(Nc2ccc(OC)c(OC)c2)c2nnn(Cc3ccccc3Cl)c2n1	IL-1B inflam inh -65, MCF10A rereplic inconclusive
COc1ccc2c(c1)OC[C@H]1[C@H]2N2C(=O)c3cc(OC)c(OC)cc3NC(=O)[C@@]2(C)[C@H]1c1ccccc1	MCF10A rereplic 18µM, SW480 rerep 21µM
CC(C)[C@H](NC(=O)c1ccc(C(C)(C)C)cc1)C(=O)N1CCN(Cc2ccc3c(c2)OCO3)CC1	IL-1B inflam inh -72, MCF10A rereplic 18µM, SW480 rerep inconclusive
CC1(c2ccccc2)CC(C)(C)N(C(=O)c2ccccc2Cl)c2ccccc21 (centres undefined)	none (no result: IL-1B inflam inh, MCF10A rereplic, SW480 rerep, Giardia killer)
COc1ccc(/C=C/C(=O)CC(O)(c2ccccc2)C(F)(F)F)cc1 (centres undefined)	IL-1B inflam inh inconclusive, MCF10A rereplic inconclusive, SW480 rerep inconclusive
Cc1cc(Nc2ccccc2)nc(NCc2ccccc2)n1	IL-1B inflam inh -88.2, Vif-APOBEC3G blk inconclusive, MCF10A rereplic 16.4µM, SW480 rerep inconclusive
Nc1ccc2c(c1)C(=O)N(c1ccc3ccccc3c1)C2=O	none (no result: IL-1B inflam inh, Vif-APOBEC3F blk, MCF10A rereplic, SW480 rerep)
CCOC(=O)c1ccc(NC(=O)C(CC)Sc2nc3ccncc3[nH]2)cc1 (centres undefined)	none (no result: IL-1B inflam inh, MCF10A rereplic, SW480 rerep, Giardia killer)
CCCCCCCCCCCCCCCC(O)C[N+](C)(C)CCO (centres undefined)	IL-1B inflam inh -76, MCF10A rereplic inconclusive
C=CCn1c2ccccc2c(=O)c2cc(C#CC[C@@H](C)O)ccc21	IL-1B inflam inh -67
Cc1ccc(NC(=O)Nc2nnc(N(C)Cc3ccccc3)s2)cc1	none (no result: IL-1B inflam inh, MCF10A rereplic, SW480 rerep, Giardia killer)
Cc1cc(NC(=O)CSc2nnc(-c3ccccc3)o2)no1	Vif-APOBEC3F blk inconclusive
Cn1c(NCC(O)c2ccccc2)nc2c1c(=O)n(Cc1ccc(Cl)c(Cl)c1)c(=O)n2C (centres undefined)	IL-1B inflam inh -67, MCF10A rereplic inconclusive, SW480 rerep inconclusive
CC(C)(C)C(=O)Nc1nc2cc3c(cc2s1)OCO3	SW480 rerep 3.26µM
CCOC(=O)C1(CCOc2ccccc2)CCN(Cc2ccc(OC)cc2)CC1	IL-1B inflam inh inconclusive, SW480 rerep inconclusive
O=C(NN=C1CCCC1)c1[nH]c2ccc(Cl)cc2c1-c1ccccc1	Vif-APOBEC3G blk inconclusive, MCF10A rereplic 2.9µM, SW480 rerep inconclusive (no result: IL-1B inflam inh)
CCS(=O)(=O)N1CCC(C(=O)NCCC(C)C)CC1	none (no result: IL-1B inflam inh, MCF10A rereplic, SW480 rerep, Giardia killer)
COc1ccc(C(=O)CCN2CCN(c3ccc(OC)cc3)CC2)cc1	IL-1B inflam inh -100.8, MCF10A rereplic inconclusive, SW480 rerep inconclusive
CC/C(C)=N/NC(=O)c1[nH]c2ccc(C)cc2c1-c1ccccc1	Vif-APOBEC3G blk inconclusive, MCF10A rereplic 12µM, SW480 rerep inconclusive
O=C(COC(=O)C1CC(O)CN1S(=O)(=O)c1ccc(Cl)cc1)c1ccccc1 (centres undefined)	none
O=C(CSc1nc(-c2ccccc2)nc2c1CCCC2)c1ccc(F)cc1	none (no result: IL-1B inflam inh, MCF10A rereplic, SW480 rerep, Giardia killer)
O=C(NNc1nc(=O)c2cccnc2s1)c1ccccc1O	SW480 rerep 0.92µM
CS(=O)(=O)N1CCC(C(=O)N2CCc3ccccc3C2)CC1	none
COc1ccc(CN(Cc2cccn2C)C(=O)c2cc3cc(OC)ccc3[nH]2)cc1	IL-1B inflam inh -80.8
Cn1cnc([N+](=O)[O-])c1S(=O)(=O)Oc1cccc2ccccc12	IL-1B inflam inh -102, MCF10A rereplic 5.8µM, SW480 rerep 6.5µM
O=C1CC(O)(C(F)(F)F)Oc2c1ccc1ccccc21 (centres undefined)	MCF10A rereplic 21µM, SW480 rerep inconclusive
O=c1cc(N2CCCCC2)c(-c2ccccc2)nn1Cc1ccc(Cl)cc1Cl	MCF10A rereplic 15µM
Cc1cccc(N=Nc2c(N)n[nH]c2-c2ccc(Cl)cc2)c1	IL-1B inflam inh -54, MCF10A rereplic inconclusive
Cc1ccccc1OCc1nc(-c2ccc(NC(=O)c3ccc4c(c3)OCO4)cc2)no1	MCF10A rereplic 21µM, SW480 rerep inconclusive
O=C(Nc1ccc(Nc2ccccc2)cc1)c1ccccc1	SW480 rerep inconclusive
Cc1c(Cc2ccccc2)sc(/N=C/c2c(O)ccc3ccccc23)c1C(N)=O	Vif-APOBEC3F blk 8.9µM, MCF10A rereplic 12µM, SW480 rerep inconclusive
COC/C=C/C1=CC2=CC(=O)C(C)(OC(=O)c3cnc4ccccc4n3)C(=O)C2=CN1Cc1ccc(OC)cc1 (centres undefined)	IL-1B inflam inh -60.1
COc1cc(/C=C2/SC(=Nc3ccc(O)cc3)NC2=O)cc(OC)c1O	Vif-APOBEC3F blk inconclusive, Vif-APOBEC3G blk inconclusive, MCF10A rereplic inconclusive, SW480 rerep 21µM
Cc1cc(Nc2ccc(Cl)cc2)nc(NCc2ccccc2)n1	IL-1B inflam inh inconclusive, MCF10A rereplic inconclusive, SW480 rerep inconclusive
CCOC(=O)C(Cc1ccc(O)cc1)NC(=O)CNC(=O)C1CCCN1C(=O)OC(C)(C)C (centres undefined)	none
Cc1ccc2c(c1)N(C(=O)N1CCC(C(=O)NC3CCCCCC3)CC1)CCO2	none (no result: IL-1B inflam inh, MCF10A rereplic, SW480 rerep, Giardia killer)
NCCCC(N)CC(=O)NCC1NC(=O)C(CO)NC(=O)C(N)CNC(=O)C(C2CCN=C(N)N2)NC(=O)/C(=C/NC(N)=O)NC1=O (centres undefined)	none (no result: IL-1B inflam inh, Vif-APOBEC3F blk, Vif-APOBEC3G blk, Giardia killer)
C=CCNC(=S)N/N=C/c1ccc(-c2cc(Cl)ccc2Cl)o1	MCF10A rereplic inconclusive
N#C/C(=C/c1ccc(Sc2nc3ccccc3[nH]2)o1)c1cccc(F)c1	IL-1B inflam inh -94, SW480 rerep inconclusive
